Assay outcomes deposited in PubChem by several laboratories.
EP2 modulator: modulators of human EP2 prostaglandin E2 receptor; P43116; EP2-expressing cells, cAMP HTRF FRET, PGE2 co-stimulation; hit rate 0.83% among 260,000; induction, % at 25 µM;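 active = compounds whose cAMP rise, as percent of the full-agonist control response, exceeds 60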;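 also: rat C6 glioma line stably carrying human EP2 under a CMV promoter; the protocol text gives 20 µM as final concentration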
KCC2 mod: modulates chloride dependent transport by human KCC2; Q9H2X9; KCC2 cells, thallium flux FluoZin-2 fluorescence; B-score of Tl+ flux slope (higher = more flux/activation; lower = inhibition) at 10 µM; hit rate 2.2% among 190,000; AID 1456;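 active = thallium flux slope and its plate-corrected score both differing from the plate sample mean at a set confidence after two filtering rounds, in either direction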;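 also: slope of fluorescence scaled to starting intensity during 10 to 20 s after thallium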
PGE2 EP2 inh: EP2 receptor (human) inhibition; C6 glioma cells expressing human EP2, cAMP TR-FRET; cells stimulated with saturating PGE2; inhibition, % at 25 µM; hit rate 0.52% among 260,000; AID 1422;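 active = percent inhibition above 40 after rounding to a whole number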;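 also: rat C6 glioma host cells with rolipram phosphodiesterase inhibitor present; the protocol text gives 20 µM as final concentration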
S1P3 antag: S1P3 (human) receptor antagonism. CHO S1P3 NFAT-BLA reporter, FRET fluorescence, antagonist mode. AID 485. inhibition, % at 4.98 µM. hit rate 0.27% among 170,000. Q99500;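 active = inhibition above the plate cutoff, the mean inhibition of test wells on that plate plus 3 SD, cut at about 28% in these data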;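 also: cells challenged with S1P at its EC80 of 0.8 µM; blue over green emission ratio from cleaved BLA substrate after 4 h stimulation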
Large screens that a line does not name were inactive; ! = not confirmed by another sample. Only some compounds are listed: those with a hit (about 3.1% of all), similar ones and a draw of the others.

O=C(CSc1nnnn1-c1ccc2c(c1)OCCO2)N1CCCC1	none (no result: KCC2 mod, S1P3 antag)
CCOc1ccc(-c2csc3ncn(C(C)C(=O)O)c(=O)c23)cc1 (configuration not stated)	none (no result: KCC2 mod, S1P3 antag)
CN1c2ncccc2C(=O)NC12CCN(C(=O)CCn1c(=O)oc3ccccc31)CC2	none (no result: KCC2 mod, PGE2 EP2 inh, S1P3 antag)
Nc1ccccc1-c1n[nH]c(=S)s1	PGE2 EP2 inh 67
CC(=O)N1CCCc2cc(C(O)CN3CCC(O)(c4ccc(F)cc4)CC3)ccc21 (configuration not stated)	none (no result: KCC2 mod, S1P3 antag)
CCOC(=O)c1c(NC(=S)Nc2ccccc2)sc2c1CCCCC2	PGE2 EP2 inh 52.4 (no result: KCC2 mod, S1P3 antag)
CCC(CC)c1nnc(NC(=O)CCCOc2ccccc2)s1	EP2 modulator 62 (no result: KCC2 mod, S1P3 antag)
COc1ccc(CCNC(=O)CSc2nc3cc4c(cc3cc2C)OCCO4)cc1OC	none (no result: KCC2 mod, S1P3 antag)
Cc1cc(N2CCN(CC(O)c3ccc4c(c3)OCCCO4)CC2)nc(C(C)C)n1 (configuration not stated)	none (no result: KCC2 mod, S1P3 antag)
Cc1ccc(-c2cc(N)c(=O)n(CC(=O)N3CCCC(C)C3)n2)s1 (configuration not stated)	none (no result: KCC2 mod, S1P3 antag)
CCc1nc(SCC(=O)Nc2ccc(N(C)C)cc2)c2c(C)c(C)sc2n1	none (no result: KCC2 mod, S1P3 antag)
CCN1/C(=C/C=C/C=C/c2sc3ccccc3[n+]2CC)Sc2ccccc21	PGE2 EP2 inh 50
CC[C@H](Cn1nc(-c2cccs2)ccc1=O)NC(=O)c1ccco1	none (no result: KCC2 mod, PGE2 EP2 inh, S1P3 antag)
C=CCCCN(Cc1ccccc1)S(=O)(=O)c1ccccc1Br	EP2 modulator 61 (no result: S1P3 antag)
[Cu].c1ccc2c(c1)-c1nc-2nc2[n-]c(nc3nc(nc4[n-]c(n1)c1ccccc41)-c1ccccc1-3)c1ccccc21	PGE2 EP2 inh 54.3 (no result: KCC2 mod, S1P3 antag)
CC(C)(C)NC(=O)NC(=O)CN1CCN(Cc2ccccc2)CC1	none
CC(C)[C@@H]1OC(=O)C=CC=CC=CC=CC=CC[C@@H](O)[C@H](C)[C@@H](O)C[C@H](O)C[C@H](O)C[C@H](O)C[C@H](O)C[C@H](O)C[C@H](O)C=C[C@@H]1C	PGE2 EP2 inh 49 (no result: KCC2 mod, S1P3 antag)
OC(CN1CCN(c2ccc(F)cc2F)CC1)c1ccc2c(c1)OCCCO2 (configuration not stated)	none (no result: KCC2 mod, S1P3 antag)
O=C(c1cc2ccccc2oc1=O)N(Cc1ccccc1F)C1CCCCC1	none (no result: KCC2 mod, S1P3 antag)
COc1cccc(C(=O)NC(=S)Nc2ccc3c4c(cccc24)CC3)c1	KCC2 mod 5 (no result: S1P3 antag)
CC1CCN(C(c2ccccn2)c2nnnn2Cc2ccccc2)CC1 (configuration not stated)	none (no result: KCC2 mod, S1P3 antag)
CN(C)CCCN1c2ccc3ccccc3c2Sc2cccc(Cl)c21	PGE2 EP2 inh 49.0 (no result: KCC2 mod, S1P3 antag)
COc1ccc(C(=O)NC2CCN(CC(=O)NCc3ccc(F)cc3)CC2)cc1OC	none (no result: KCC2 mod, S1P3 antag)
Cn1c(Cc2ccc3c(c2)OCO3)nnc1SCC(=O)NC1CCCCC1	none (no result: KCC2 mod, S1P3 antag)
CCOC(=O)c1c(-c2ccc(C)cc2)csc1NC(=O)COC	EP2 modulator 82 (no result: KCC2 mod, S1P3 antag)
COc1ccccc1C(=O)Nc1nnc(-c2ccco2)s1	PGE2 EP2 inh 43.6 (no result: S1P3 antag)
O=c1cc2oc3cc(O)c(O)cc3c(-c3ccccn3)c-2cc1O	none (no result: KCC2 mod, S1P3 antag)
NC(=O)c1c(NC(=O)c2cc3ccccc3o2)sc2c1CCC2	PGE2 EP2 inh 42
Cc1onc(-c2ccccc2)c1C(=O)NNC(=S)NC(=O)c1ccc(Br)cc1	KCC2 mod 19.6
Cc1nn2c(N3CCCC(O)C3)c3c(nc2c1-c1cccs1)CCC3 (configuration not stated)	none (no result: KCC2 mod, PGE2 EP2 inh, S1P3 antag)
Cc1cc(SCC(=O)N/N=C/c2ccc(O)c(O)c2)c(C)cc1Br	PGE2 EP2 inh 50 (no result: KCC2 mod, S1P3 antag)
O=c1oc2cc(O)c(Cl)cc2c2ccccc12	EP2 modulator 61
Cc1ccc(CSc2ncnc3c2cnn3-c2ccc(C)cc2)cc1	KCC2 mod 15.7
CCCCn1c(-c2csc3c2CCC(C)C3)n[nH]c1=S (configuration not stated)	KCC2 mod 22 (no result: S1P3 antag)
CCOC(=O)/C(=N\Nc1ccc(Cl)cc1)c1csc(Nc2ccccc2)n1	PGE2 EP2 inh 44 (no result: S1P3 antag)
Cc1cc(C(F)F)n2nc(C(=O)Nc3sc4c(c3C(=O)OC(C)C)CCCC4)nc2n1	EP2 modulator 67 (no result: KCC2 mod, S1P3 antag)
C=CCNc1nc(Nc2ccc(OC)cc2)nc(OCC)n1	EP2 modulator 62! (no result: KCC2 mod, S1P3 antag)
CC(=O)c1sc(C(=O)O)c(-c2ccco2)c1-c1ccco1	PGE2 EP2 inh 43 (no result: KCC2 mod)
Nc1nc(Cl)nc2c1ncn2[C@H]1C[C@H](O)[C@@H](CO)O1	none
CC(=O)c1sc(-c2ccccc2)cc1NS(=O)(=O)c1ccccc1	PGE2 EP2 inh 81
O=C(Cn1cnc2c(nnn2Cc2ccc(Cl)cc2)c1=O)c1ccccc1	none
CCOc1ccc(NC(=O)C2(C)Cc3ccccc3C(=O)O2)cc1 (configuration not stated)	none (no result: KCC2 mod, S1P3 antag)
Fc1ccc(NC(=S)N/N=C/c2cccc(Br)c2)c(F)c1	KCC2 mod 4 (no result: S1P3 antag)
C/C(Cl)=C/Cn1c(Nc2cccc(C)c2)nc2c1c(=O)n(C)c(=O)n2C	none (no result: KCC2 mod, S1P3 antag)
O=S1(=O)Nc2c(ccc3cccnc23)-c2ccccc21	KCC2 mod 4.1
N#C/C(C(=O)NCCc1ccccc1)=C1/N=C(NC(=O)c2cccs2)c2ccccc21	EP2 modulator 63
CCOc1ccc2nc(NC(=O)Nc3cccs3)sc2c1	S1P3 antag 58
CCc1c(O)nc(SCC(=O)Nc2ccccc2)n(-c2ccccc2)c1=O	none
CCOc1ccc(N(CC(=O)N2CCCCCC2)S(=O)(=O)c2ccc(OC)c(OC)c2)cc1	none (no result: KCC2 mod, S1P3 antag)
COC(=O)C1=CN(Cc2ccc(OC)cc2)C=C(C(=O)OC)C1c1ccsc1	EP2 modulator 61.3
COc1ccc([C@H](C)NC[C@H](O)c2ccc(O)c(NC=O)c2)cc1	EP2 modulator 81.2
Oc1c(Cl)cc(CN(Cc2cc(Cl)c(O)c(Cl)c2)C2CCCCC2)cc1Cl	PGE2 EP2 inh 44 (no result: KCC2 mod, S1P3 antag)
COc1cc(OC)cc(C(=O)Nc2ccc(O)c(-c3nc4cc(C)c(C)cc4o3)c2)c1	none (no result: KCC2 mod, S1P3 antag)
N#Cc1c(NC(=O)CSc2ncccn2)oc(-c2ccccc2)c1-c1ccccc1	none (no result: EP2 modulator, S1P3 antag)
CSc1sc(C(=O)O)c2c1C(=O)CC(C)(C)C2	none (no result: EP2 modulator, KCC2 mod, S1P3 antag)
CCOC(=O)C1=NN(C(=O)c2ccccc2)C(O)(c2ccc(C)cc2)C1 (configuration not stated)	KCC2 mod 52
CCCn1c(N)c(C(=S)NC(=O)C2CC2)c(=O)n(C)c1=O	KCC2 mod 14
CCN(C(=S)NC(=O)c1ccccc1Br)C1CCCCC1	KCC2 mod 62.6
O=C(c1ccc2c(c1)OCO2)N1CCC(n2cnc3cccnc32)CC1	none (no result: KCC2 mod, PGE2 EP2 inh, S1P3 antag)
CCC(C)n1c(=S)[nH]c2c(sc3ccc([N+](=O)[O-])cc32)c1=O (configuration not stated)	KCC2 mod 53
CS[C@@]12C(=O)C[C@@]3(C)[C@@H](CC[C@@]3(O)C(=O)CO)[C@H]1CCC1=CC(=O)CC[C@]12C	PGE2 EP2 inh 51 (no result: KCC2 mod, S1P3 antag)
N#CCSc1ncnc2sc3c(c12)CCC3	none
CN(C)CCCNCc1cc2c(C(C)(C)C)nn(-c3ccc(F)cc3)c2[nH]c1=O	none (no result: KCC2 mod, S1P3 antag)
Cc1ccc2cc(CN(Cc3ccco3)C(=S)Nc3cccc(Cl)c3)c(=O)[nH]c2c1	none (no result: KCC2 mod, S1P3 antag)
c1cc(-c2sc(-c3ccncc3)c(-c3ccncc3)c2-c2ccncc2)ccn1	PGE2 EP2 inh 40.8!
Cc1ccccc1CSc1ncnc2ccccc12	EP2 modulator 62
CCOC(=O)CNC(=O)CSc1ncnc2c1cnn2-c1ccc(C)cc1	none
O=C(O)CCCN1C(=O)/C(=C/C=C/c2ccco2)SC1=S	EP2 modulator 74
